# Data as given in PubChem BioAssay (NCI).
# Compounds without any hit were thinned out: in the full panel of roughly 83,000, 20% have a hit.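 Results are percent growth after 48 hours of single-concentration exposure. 100 means growth as in untreated cells, lower positive values show inhibition; negative values down to -100 show cell death.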 Calls of active or inactive are those of the source.
# Tested on: OVCAR-4 ovarian
# Assay: NCI-60 one-dose screen, 48 h (100 = growth as untreated, 0 = no growth, -100 = all killed)
# Settings: 10 µM unless noted
# Description: Growth inhibition of the OVCAR-4 human tumor cell line is measured as a screen for anti-cancer activity. Cells are grown in 96 well plates and exposed to the test compound for 48 hours. Compounds are tested at a single concentration, which is 10^-5 M for most compounds. The reported endpoint is percent growth (GI% or GIPRCNT), where numbers from 0 - 100% represent growth inhibition, and numbers from -100% - 0 represent cell death. For example, a value of 40 represents 60% growth inhibition. A value of 0 means no net growth occurred over the course of the experiment. A value of -40 indicates 40% of cells at the beginning of the experiment died by the end of the experiment. A value of -100 means all cells are dead at the end of the experiment.
# NCI-60 Human Tumor Cell Lines Screen was performed using the standard one-dose NCI protocol, which is described in more detail at https://dtp.cancer.gov/discovery_development/nci-60/default.htm.
# Compounds with GIPRCNT values below 10 were considered active. Activity score was based on GIPRCNT using the following formula: […]
# Score is 0 for GIPRCNT values of 100 or above, 50 for GIPRCNT values of 0, and 100 for GIPRCNT values of -100.
row,Structure (SMILES),growth
1,CCOC(=O)/C(=C/c1c(-c2ccccc2)[nH]c2ccccc12)C(=O)c1ccc(Cl)cc1,46.8% (inactive)
2,c1ccc(-c2n(Cc3ccc4ccccc4n3)cc[n+]2Cc2ccc3ccccc3n2)cc1,32.9% (inactive)
3,O=C(Nc1ccc2ncnc(Nc3cccc(C(F)(F)F)c3)c2c1)c1cccs1,33.1% (inactive)
4,N#Cc1c(-c2ccc(F)cc2)c(C#N)c2c(C#N)c(N)nn2c1N,100% (inactive)
5,CNS(=O)(=O)c1cccc(-c2ccc3c4c(n(C)c(=O)c3c2)-c2ccccc2C4=O)c1,92.1% (inactive)
6,COc1ccc(/C=C/C(=O)/C=C(/C=C/c2ccc(OC)c(OC)c2)OB(F)F)cc1OC,44.8% (inactive)
7,CCCCn1c(=O)c(/C=C/C(=O)/C=C/c2ccc(O)c(OC)c2)cc2ccc(Cl)cc21,26.1% (inactive)
8,CN1CCN(/C=C2\CC(C(=O)NCc3ccc(Cl)cc3Cl)NC2=O)CC1 (stereo not given),110% (inactive)
9,O=C(CCc1nnc2sc(OCc3ccccc3)nn12)c1nc2ccc([N+](=O)[O-])cc2[nH]1,102% (inactive)
10,Cc1[nH]c(N=Nc2ccccc2)nc1N=Nc1ccccc1,30.3% (inactive)
11,CSc1cccc(NC(=O)Nc2nc3c(C)cccc3s2)c1,85% (inactive)
12,O=c1c2ccccc2n(CC(O)CN2CCCC2)c2c(Br)cccc12 (stereo not given),108% (inactive)
13,COc1cc(NCC(=O)Nc2cc(Nc3cccc(C(F)(F)F)c3)ncn2)c(Cl)c(OC)c1Cl,99.2% (inactive)
14,C#Cc1ccccc1NC(=O)c1sc2nc3c(cc2c1N)CCCCC3,103% (inactive)
15,C=C(C)[C@@H]1CC[C@]2(C(N)=O)CC[C@]3(C)[C@H](CC[C@@H]4[C@@]5(C)CCCNC(C)(C)[C@@H]5CC[C@]43C)[C@@H]12,83.6% (inactive)
16,CCOC(=O)c1c(C)nc2c(c1N)/C(=C/c1ccccn1)C(=O)N2Cc1ccccc1,47.8% (inactive)
17,COc1cc2nc3c(=O)n(CCN(C)C)cnn3c(=O)c2cc1OC,101% (inactive)
18,O=C1Nc2ccc(Br)cc2/C1=N\N=C/c1cn(Cc2ccccc2)c2ccccc12,84.3% (inactive)
19,COc1cc([C@H](C)c2ccc3ccccc3c2)cc(OC)c1OC,40.6% (inactive)
20,Cc1nnc(/N=C2\NC(=O)/C(=C/c3ccsc3)S2)s1,90.6% (inactive)

row,Structure (SMILES),growth
1,CCCCCCCc1n(Cc2ccc3ccccc3c2)c2ccccc2[n+]1Cc1ccc2ccccc2c1,-62.5% (active)
2,CCCS(=O)(=O)Nc1ccc(F)c(C(=O)c2c[nH]c3ncc(-c4ccc(OCCCC5CCCCN5)nc4)cc23)c1F (stereo not given),83.6% (inactive)
3,COc1ccc2c(c1)OC13Oc4cc(OC)ccc4C=C1CCCCC3=C2,104% (inactive)
4,CC(C)(C)c1ccc2oc(=O)n(SC(Cl)(Cl)Cl)c2c1,106% (inactive)
5,C#CCN1C(=O)c2ccccc2N(CC#C)C12CCN(Cc1cn(CC(=O)Nc3ccccc3C(N)=O)nn1)CC2,89% (inactive)
6,COc1cc(-c2csc(NC(=O)Nc3ccc(C(F)(F)F)cc3)n2)cc(OC)c1OC,13.4% (inactive)
7,O=C(CN1N=C(c2ccc(F)cc2)CCC1=O)Nc1nccs1,97.6% (inactive)
8,C#CCOC(=O)[C@]1(C)CCC[C@]2(C)[C@H]3C[C@H]4C(C(C)C)=C[C@]3(CC[C@H]21)[C@@H]1C(=O)CCC(=O)[C@@H]14,73.9% (inactive)
9,CCc1ccc(OCc2ccccc2C(=O)Nc2ccc3nc(C)cc(N)c3c2)cc1,-84.3% (active)
10,COC(=O)c1cc2c3c(cc(O)c2[nH]1)N(C(=O)C1Cc2cc(OC)c(OC)c(OC)c2N1)CC3CCl (stereo not given),-98.7% (active)
11,N#Cc1nc(-c2ccccc2)oc1S(=O)(=O)NCC(c1ccc(Cl)cc1)N1CCCCC1 (stereo not given),99.3% (inactive)
12,Cn1c2c(c3ccc(-c4ccn[nH]4)cc3c1=O)C(=O)c1ccccc1-2,74% (inactive)
13,O=c1c2ccccc2oc2ccc(OCCCCCN3CCCCCC3)cc12,73.1% (inactive)
14,O=C(Nc1nc(-c2ccccc2Cl)cs1)c1cc(-c2ccc(Br)cc2)nc2ccccc12,46.6% (inactive)
15,CC1CCCN(CCCCCOc2ccc3oc4ccccc4c(=O)c3c2)C1 (stereo not given),83.1% (inactive)
16,COc1ccc(C(=O)c2cc(F)c(F)c(OC)c2F)cc1OC(=O)CCl,81.7% (inactive)
17,C=C(C)[C@@H]1CC[C@]2(C(=O)OCCCC[P+](c3ccccc3)(c3ccccc3)c3ccccc3)CC[C@]3(C)[C@H](CC[C@@H]4[C@@]5(C)CC[C@H](OC(=O)C(Cl)Cl)C(C)(C)[C@@H]5CC[C@]43C)[C@@H]12,-0.103% (active)
18,C#Cc1cccc(Nc2ncnc3ccc(NC(=O)c4ccccc4)cc23)c1,80.4% (inactive)
19,CN(CCC#N)C(=O)Nc1ccccc1,104% (inactive)
20,O=C(O)c1cn(C2CC2)c2cc(N3CCN(Cc4nnc(Nc5ccccc5)o4)CC3)c(F)cc2c1=O,101% (inactive)
